Results: ChEMBL document CHEMBL3433997, “St. Jude Leishmania screening dataset” (2016)

Legend:
Assay type in all cases: functional
[1] = molecular target: Solute carrier family 2, facilitated glucose transporter member 1 (Homo sapiens) (UniProt P11166); assay: ST_JUDE_LEISH: Cytotoxicity at 2uM final concentration against transgenic Leishmania Mexicana promastigotes LmGLUT1 that are glucose transport deficient and complemented with the human glucose transporter GLUT1. Activity is measured by DNA content using SYBR green in vitro
Solute carrier family 2, facilitated glucose transporter member 1 (Homo sapiens), sequence (P11166 whole entry): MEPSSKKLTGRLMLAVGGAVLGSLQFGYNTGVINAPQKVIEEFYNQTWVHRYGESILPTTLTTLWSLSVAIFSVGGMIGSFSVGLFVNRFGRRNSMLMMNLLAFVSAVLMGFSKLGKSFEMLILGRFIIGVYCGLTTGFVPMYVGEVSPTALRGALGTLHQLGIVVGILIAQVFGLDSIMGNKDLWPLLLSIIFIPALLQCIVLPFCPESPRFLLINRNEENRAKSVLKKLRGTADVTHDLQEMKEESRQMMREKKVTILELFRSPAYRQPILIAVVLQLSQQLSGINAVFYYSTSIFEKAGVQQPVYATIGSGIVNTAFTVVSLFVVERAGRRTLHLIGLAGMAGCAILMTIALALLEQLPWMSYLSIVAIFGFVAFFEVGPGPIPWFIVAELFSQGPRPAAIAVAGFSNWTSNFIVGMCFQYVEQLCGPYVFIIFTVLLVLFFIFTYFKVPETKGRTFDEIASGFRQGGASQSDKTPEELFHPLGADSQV

[2] = molecular target: Hexose transporter 1 (Plasmodium falciparum) (UniProt O97467); assay: ST_JUDE_LEISH: Cytotoxicity at 2uM final concentration against transgenic Leishmania Mexicana promastigotes LmPfHT that are glucose transport deficient and complemented with the Plasmodium falciparum hexose transporter. Activity is measured by DNA content using SYBR green in vitro
[3] = molecular target: Glucose transporter (Leishmania mexicana) (UniProt O61059); assay: ST_JUDE_LEISH: Cytotoxicity at 2uM final concentration against transgenic Leishmania Mexicana promastigotes LmGT2 that are glucose transport deficient and complemented with the L. Mexicana glucose transporter 2. Activity is measured by DNA content using SYBR green in vitro

| Compound | inhibition [1] [%] | inhibition [2] [%] | inhibition [3] [%] |
| --- | --- | --- | --- |
| CN(CCN)Cc1cccc(-c2cccc(-c3nc4cc(C(F)(F)F)ccc4[nH]3)c2)c1 | 2.68 | 2.47 | 3.72 |
| O=C(NC1CC1)c1ccc(N2CCC(Oc3ccc(F)cc3)CC2)nc1 | 2.46 | 1.1 | 1.42 |
| O=C(Nc1cccc(Cl)c1)OC1CCCN2CCCCC12 (stereo unspecified) | 10.8 | 10.6 | 9.42 |
| CN(c1ncc(-c2cccc(CNCc3ccccc3O)c2)cn1)C1CCCCC1 | -1.25 | -0.2 | 0.12 |
| Cc1cccc2nc(-c3cccc(-c4ccc(NC(=O)C5CC(=O)Nc6ccccc65)cc4)c3)[nH]c12 (stereo unspecified) | 2.47 | 3.87 | 0.15 |
| O=C(NCc1cccc(F)c1)Nc1cccc(-c2cccc(-c3nc4cc(C(F)(F)F)ccc4[nH]3)c2)c1 | 0.12 | 2.8 | -2.1 |
| CC(C)c1sc(-c2ccc(C(C)(C)C)cc2)nc1C(=O)NCCCN1CCCC1=O | 1.02 | 1.22 | 1.9 |
| Cc1cccc2nc(-c3cccc(-c4ccc(CN5CCC(C(N)=O)CC5)cc4)c3)[nH]c12 | 9.22 | 9.68 | 9.06 |
| Cc1c(C)c2c(c(C)c1O)CC[C@](C)(C(=O)N1CCC(CCN3CCC(c4c[nH]c5ccccc45)CC3)CC1)O2 | 0.17 | -1.76 | -0.6 |
| O=[N+]([O-])c1cccc(CNC2CCN(Cc3ccc(-c4ccccc4)cc3)CC2)c1 | 1.94 | 8.06 | 2.9 |
| COc1cc(NC(=O)c2nn(CCCN3CCC(N4CCCC4)CC3)cc2-c2ccc(Cl)c(Cl)c2)cc(OC)c1OC | 1.76 | 2.09 | 1.96 |
| CC(Oc1c(C2CCN(CCCCNC(=O)c3ccc(-c4ccc(C#N)cc4)cc3)CC2)ccc2c1CCCC2)C(N)=O (stereo unspecified) | -0.84 | 1.22 | 0.3 |
